Test results taken from PubChem BioAssay (NCI).
About 83,000 compounds went through this panel and 20% of them were active in at least one assay; those are over-represented in the sample as a whole.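 Interpretation: 100, growth as untreated; towards 0, rising growth inhibition; 0, no net growth; 0 to -100, cell death. Compounds scoring below 10 were considered active.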 Values without a mark were called inactive. Activity calls are given as the source filed them.

Key:
Assay in all cases: NCI-60 one-dose screen, 48 h (100 = growth as untreated, 0 = no growth, -100 = all killed)
Details in all cases: 10 µM unless noted
[1] = system: SR leukemia
[2] = system: RPMI-8226 leukemia
[3] = system: OVCAR-8 ovarian
[4] = system: OVCAR-5 ovarian
[5] = system: OVCAR-4 ovarian
[6] = system: SK-OV-3 ovarian
[7] = system: IGROV1 ovarian
[8] = system: OVCAR-3 ovarian
[9] = system: HS 578T breast
[10] = system: NCI/ADR-RES ovarian

SMILES | growth [1] | growth [2] | growth [3] | growth [4] | growth [5] | growth [6] | growth [7] | growth [8] | growth [9] | growth [10]
C=C1C(=O)O[C@H]2[C@H]1CC/C(COC(=O)NCc1ccc(OC)c(OC)c1)=C\CC[C@@]1(C)O[C@@H]21 | 6.13% (active) | 25.1% | 47.9% | 85.1% | 42.3% | 101% | 61% | 19.9% | 86.2% | 93.9%
Cn1cc(C(=O)c2nc(-c3c[nH]c4ccccc34)no2)c2ccccc21 | 44.1% | 78.9% | 91.1% | 66% | 57.3% | 69.8% | 25.7% | 12.8% | 56.2% | 64.2%
CN(C)CCN1C(=O)c2cccc3c(N)ccc(c23)C1=O | -19.2% (active) | 4.13% (active) | 18.1% | 36.5% | 41.6% | 32.2% | 27.6% | 21.8% | 56.8% | 40%
NC(=O)c1cc(Br)ccc1NC(=O)/C=C/c1ccccc1 | -10.1% (active) | 24.4% | 54.4% | 49.9% | 35.8% | 31.1% | 86.6% | -12.2% (active) | 16.3% | 11%
O=C1c2cc3c(cc2-c2c1c1ccc(F)cc1c(=O)n2CCCNCCO)OCO3 | -25.7% (active) | -12.5% (active) | -33% (active) |  | -76.9% (active) | -33.7% (active) | -5.09% (active) | -28.1% (active) | 3.15% (active) | -13.8% (active)
Nc1n[nH]c2cc(F)c([C@@H]3Nc4ccc5[nH]ncc5c4[C@H]4C5CCC(C5)[C@@H]34)cc12 (stereo partly drawn) | 9.53% (active) | 32.1% | 19.5% | 30.1% |  | 20.6% | 15% | 12.9% | -4.82% (active) | -26.9% (active)
Clc1ccc2c(NCCNc3nc(N4CCCCC4)nc4ccccc34)ccnc2c1 | -29.5% (active) | -41.6% (active) | -30.5% (active) | 25.4% |  | -2.73% (active) | 30.4% | -64.7% (active) | 37.9% | 25.4%
COc1ccc(/C=C/C(=O)c2cc(O)ccc2O)cc1 | 71.9% | 45.8% | 88.6% |  | 136% | 115% | 83.4% | 83.4% | 106% | 91.8%
COc1cc(-c2nc(C(=O)NCC(=O)NO)nn2-c2ccc(Cl)cc2)cc(OC)c1OC | 84.8% | 105% | 98.5% |  | 105% | 93.3% | 112% | 103% | 85.6% | 106%
CN1CCN(CCCOc2cccc3nc(Nc4cc(Cl)cc(Cl)c4)ccc23)CC1 | -30.2% (active) | -14.8% (active) | 51.4% | 3.71% (active) |  | 90.2% | 42.8% | 26.3% | 37.5% | 6.46% (active)
Cc1nn(-c2cc(=O)[nH]c3ccc(Cl)cc23)c(N)c1C#N | 121% | 97.7% | 91.6% | 99.3% |  | 102% | 73.1% | 105% | 103% | 97.4%
Cc1nn(-c2ccc(F)cc2)c2ncnc(Nc3ccc(NC(=O)Nc4ccc(Cl)c(C(F)(F)F)c4)cc3)c12 | 46.1% | 19.3% | 35.4% |  | 23.8% | 65.7% | 31% | -4.21% (active) | 31.3% | 38.2%
O=C1c2cc3c(cc2-c2c1c1ccc(Cl)cc1c(=O)n2CCCN1CCOCC1)OCO3 | 4.71% (active) | 60.8% | 70.9% | 109% |  | 33.4% | 82.6% | 86.5% | 108% | 45.9%
Fc1ccc2[nH]cc(SSc3c[nH]c4ccc(F)cc34)c2c1 | -29.4% (active) | -14% (active) | 40.5% | 46.8% |  | 95.2% | 77.8% | 50.5% | -29.2% (active) | 17.4%
Nc1ccc(S(=O)(=O)O)c2ccc(N=Nc3ccc(N=Nc4ccc(S(=O)(=O)O)cc4)c4ccccc34)c(O)c12 | 99.8% | 104% | 103% | 108% |  | 96% | 86.5% | 108% | 100% | 112%
O=C1NC(=Nc2ccc(O)cc2)S/C1=C\c1cccc(Cl)c1 | 23.1% | 2.99% (active) | 84.3% |  | 90.3% | 77.1% | 65.7% | 30.1% | 63.1% | 83.8%
CC(C)(C)c1cc(C(C)(C)C)cc(S(=O)(=O)Nc2cc3ccccc3cc2C(=O)NCCN)c1 | -32.1% (active) | -5.61% (active) | 5.01% (active) | 94.8% |  |  | 62.3% | 70.5% | 73.2% | 82%
O=C1c2cc3c(cc2-c2c1c1ccc(F)cc1c(=O)n2C[C@H](O)[C@H](O)[C@H](O)CO)OCO3 | -8.53% (active) | -12.9% (active) | -3.45% (active) | -20.6% (active) |  | -30.3% (active) | 7.16% (active) | -17% (active) | -8.24% (active) | -23.8% (active)
c1csc(C2=NN3C(C2)c2ccccc2OC3c2ccncc2)c1 (stereo not drawn) | 100% | 92.8% | 96.1% |  | 90.9% | 93.8% | 76.1% | 98.9% | 87.2% | 98.4%
OCCN1CCN(c2nc(Nc3ccc(-c4nc5ccccc5[nH]4)cc3)c3cn[nH]c3n2)CC1 | -61.1% (active) | -48.5% (active) | -91% (active) | -76.2% (active) |  | -95.9% (active) | -78% (active) | -82.3% (active) | -47% (active) | -77.3% (active)
COc1ccc(CN2c3ccccc3Oc3ccccc32)cc1O | 17.4% | 14.1% | 35.6% | 91.5% |  | 31.3% | 45.3% | 18.6% | 31.1% | 25.2%
O=C1c2cccc3cccc(c23)C(=O)N1CCCCN1CCN(CCCCOc2ccc(-c3nc4ccc(N5CCOCC5)cc4[nH]3)cc2)CC1 | -65% (active) | 32.4% | 22% |  | 79.4% | 95.9% | 68.9% | 100% | 86.6% | 76.6%
CCN(CC)c1ccc(-c2cc(-c3cc(OC)c(OC)c(OC)c3)nc(N3CCOCC3)c2C#N)cc1 | -8.39% (active) | -33.1% (active) | -28.4% (active) |  | 38.2% | 51.8% | 19.5% | 32.8% | 55.8% | 27.6%
O=C1/C(=C/N2N=C(c3ccc4ccccc4c3)CC2c2ccccc2O)SC(=S)N1c1cccnc1 (stereo not drawn) | 29.2% | -8.29% (active) | 28.3% |  | 66.1% | 39.4% | 26.4% | 7.76% (active) | 13.2% | 23.6%
O=C(Cc1ccc(/C=C/C(=O)c2ncc[nH]2)cc1)Nc1ccccc1 | 1.14% (active) | -0.0972% (active) | 22.1% | 78.5% |  | 75.9% | 63.5% | 17.7% | 80.7% | 31.1%
Nc1nc2ccc3[nH]ncc3c2c2c1CCCC2 | -16.6% (active) | 6.83% (active) | 7.6% (active) | 8.24% (active) |  | 16.6% | 8.21% (active) | 5.2% (active) | -9.88% (active) | 2.46% (active)
C(=N/Nc1ncc(-c2cc3cc(-c4ccccc4)ccc3o2)s1)/c1cccs1 | 79% | 70.4% | 99.5% |  | 89.6% | 113% | 102% | 97.1% | 107% | 101%
OC(c1cc2cc(Cl)c(Cl)cc2c2cc(C(F)(F)F)ccc12)C1CCCCN1 (stereo not drawn) | -59.9% (active) | -37.1% (active) | -71.3% (active) | -41.6% (active) |  | 34% | -64.9% (active) | -90.3% (active) | -50.4% (active) | -79.1% (active)
O=C1C=C(O)C(=O)C(CC2=C(O)C(=O)C=C(O)C2=O)=C1O | 103% | 107% | 105% | 91% |  |  | 109% | 108% | 99.4% | 99.6%
